PI5P4Ka inh – blocks human PI5P4K alpha kinase activity. PI5P4Kalpha enzyme, ADP-Glo luminescence, 60 min; stronger effect = lower value. max response, %. P48426. 330,000 compounds, 1.2% hits; active = max response of -50% or lower; inconclusive = between -30% and -50%; inactive = -30% or higher; also: value at the top dose of about 77 µM
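Enzyme plus substrate dispensed, test compounds pinned in, then ATP (5 microM final) added. After 60 min at RT, ADP-Glo reagent 1 for 45 min and reagent 2 for 30 min preceded luminescence imaging.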
FEN1 inhibitor – blocks human flap endonuclease 1 | 390,000 compounds, 0.35% hits | Potency, µM (series often up to 114 µM), without a hit: top-dose activity change, negative = inhibition, usual class: inhibitors | Recombinant FEN1 flap cleavage, fluorescence, 15 min | P39748; also: potency is read from the fitted curve at half-maximal effect; nearly all actives have a fitted effect of over 65% in size
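Concentration–response screening of FEN1 (10 nM): 15 min compound preincubation at room temperature, reaction started with 50 nM substrate and read at 0 and 15 min. Corrected, normalized data were fitted by a four-parameter Hill equation.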
RECQ1 inh – blocks DNA unwinding by human RECQ1; Potency, µM (highest dose often 57.3 µM), for inactives: at the highest dose activity, negative = inhibition, hits mostly inhibitors; P46063; AID 2549; RECQ1 DNA unwinding, red fluorescence kinetic read; 240,000 compounds, 0.54% hits;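 also: potency is read from the fitted curve at half-maximal effect; plate controls were vehicle for no effect and no enzyme for full effect; nearly all actives have a fitted effect of over 30% in size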
Target sequence (P46063 whole entry, looked up): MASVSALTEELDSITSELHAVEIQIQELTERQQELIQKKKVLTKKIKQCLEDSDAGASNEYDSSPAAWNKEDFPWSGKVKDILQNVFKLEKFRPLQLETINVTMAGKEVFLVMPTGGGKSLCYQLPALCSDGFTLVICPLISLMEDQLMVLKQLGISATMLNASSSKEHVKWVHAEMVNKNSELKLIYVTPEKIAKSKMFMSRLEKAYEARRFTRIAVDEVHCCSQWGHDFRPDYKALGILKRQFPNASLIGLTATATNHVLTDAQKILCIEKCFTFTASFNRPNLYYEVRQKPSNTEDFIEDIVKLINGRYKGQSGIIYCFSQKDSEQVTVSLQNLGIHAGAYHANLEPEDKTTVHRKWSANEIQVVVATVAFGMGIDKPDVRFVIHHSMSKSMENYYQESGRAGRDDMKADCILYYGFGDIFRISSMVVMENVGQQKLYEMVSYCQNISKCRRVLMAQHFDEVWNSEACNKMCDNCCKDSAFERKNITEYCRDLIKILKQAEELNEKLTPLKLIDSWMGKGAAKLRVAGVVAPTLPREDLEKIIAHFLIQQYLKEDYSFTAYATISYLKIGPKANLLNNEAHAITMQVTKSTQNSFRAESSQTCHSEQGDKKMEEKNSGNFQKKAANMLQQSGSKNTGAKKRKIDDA
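RECQ1T1 50 nM; forked duplex (20 bp + 30-nt ss tails) 200 nM, ATP 2 mM final; pH 8.0, 2 mM MgCl2, 2.5 ug/ml poly(dI-dC); 15 min compound preincubation; discontinuous kinetic read over 2 h at RT.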
APE1 inh – APE1 (human) endonuclease inhibition. P27695. recombinant APE1, TAMRA/BHQ-2 abasic DNA cleavage fluorescence. Potency, µM (highest dose often 65.8 µM), without a hit: at the highest dose activity change, negative = inhibition, actives largely listed as inhibitors. 350,000 compounds, 0.35% hits. AID 2517;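 also: potency is read from the fitted curve at half-maximal effect; plate controls were vehicle for no effect and reference inhibitor for full effect; nearly all actives have a fitted effect of over 55% in size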
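Quantitative HTS: incision of a TAMRA/BHQ-2 double-stranded substrate bearing a tetrahydrofuran abasic site by 0.75 nM APE1 raises fluorescence. Substrate 50 nM final, added after 15 min compound preincubation at room temperature; progress as third-minus-first kinetic read difference.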
GCN5L2 inh – blocks human GCN5L2 histone acetyltransferase; Q92830; GCN5L2 HAT assay, ThioGlo1 CoA-SH fluorescence; Potency, µM (top dose mostly 58.9 µM), for inactives: top-dose activity change, negative = inhibition, usual class: inhibitors; 390,000 compounds, 0.21% hits; AID 504327; also: potency is read from the fitted curve at half-maximal effect
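qHTS, 1536-well. 20nM enzyme, pH 7.5 HEPES/EDTA/Tween-20 buffer; 15 min compound preinc., RT. Start: 75uM H3(1-25), 70uM AcCoA, 50uM ThioGlo1. Read Ex340/Em540 at t=0 (autofluorescence flag) and t=20 min.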
BLM helicase inh – blocks DNA unwinding by human BLM helicase; P54132; recombinant BLM DNA unwinding, fluorescence dequenching; Potency, µM (highest dose often 56.1 µM), for the others: at the top dose activity change, negative = inhibition, usual class: inhibitors; 350,000 compounds, 0.2% hits; AID 2528;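 also: potency is read from the fitted curve at half-maximal effect; plate controls were vehicle for no effect and no enzyme for full effect; nearly all actives have a fitted effect of over 35% in size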
* = called active by the depositor; i = inactive; ? = inconclusive; . = not tested or not shown; [ ] = dose if it differs, or a comment. The list is not random: actives were taken first. Their share in the collection is about 1.5%. Unless noted, calls follow the shape of the dose curve; as a rule, active = well fitted curve in the direction sought with a large enough effect; inconclusive = small, poorly fitted or top-dose-only effect, or another doubt; inactive = no such curve, though single readings can be large; an effect the other way counts as inactive or inconclusive. Unless noted, % is scaled to controls: 0 for no effect and ±100 for the full control effect.

SMILES	PI5P4Ka inh	FEN1 inhibitor	RECQ1 inh	APE1 inh	GCN5L2 inh	BLM helicase inh
Cc1ccc(S(=O)(=O)Nc2ccc(O)c3ncccc23)cc1	1	13µM*	-3%	-7%	-10%	-2%
O=c1cc(-c2ccccc2Cl)oc2c([N+](=O)[O-])c(O)cc(O)c12	-96*	?	0%[81.1 µM]	?	-12%[88.6 µM]	-6%[75.6 µM]
O=c1c(O)c(-c2ccccc2)oc2cccc(O)c12	.	.	-7%	-2%	3%	5%
Nc1ncnc2c1ncn2[C@@H]1O[C@H](C(=O)N2CCN(CC(=O)Nc3cccc4c3CNC4=O)CC2)[C@@H](O)[C@H]1O	.	.	-7%	0%	12%	-8%
Cc1cccc(N2C(N)=NC(N)=NC23CCCCC3)c1	-63*	0%	-6%	2%	-1%	-5%
CCc1ccc(CNc2ccc(O)cc2)cc1	-54*	-4%	i	5%	-20%	?
CCOC(=O)C1=C(C)N(CCCCCC(=O)O)C(=O)NC1c1ccc(Br)cc1 (stereo not drawn)	-1	-6%	.	29%	-6%	-2%
Cc1ccc(NC(=O)C(Cc2ccccc2)NS(=O)(=O)c2ccc3c(c2)CCC(=O)N3)cc1 (stereo not drawn)	.	8%	.	.	-6%	-5%
COc1cc2nc(N3CCNCC3)nc(N)c2cc1OC	?	56µM*	15%	19%	-1%	34%
Cc1c(CC(=O)NCCc2ccccc2F)c(=O)oc2cc(O)c(Cl)cc12	.	9%	.	.	?	-1%
O=C(NCCc1ccccc1)[C@@H]1CC=C[C@@H]2CCN(C3CC3)C(=O)[C@@H]21	.	-10%	.	.	.	.
COCCOC(=O)c1[nH]c2c(c1C)C(=O)CC(c1ccc(F)cc1)C2 (stereo not drawn)	1	-8%	-9%	-7%	-8%	0%
O=[N+]([O-])c1ccc(Cl)c(S(=O)(=O)/N=C(/Sc2ccc(Br)cc2)c2ccccc2)c1	.	-11%	.	.	.	.
N#Cc1c(N2CCCCC2)nc(N)c2c(N)nc3c(c12)CC(c1ccccc1)O3 (stereo not drawn)	-64*	?	-17%	-1%	-17%	-15%
Cc1ccc2nc(Cl)c3cc(C(=O)N4CCCCC4)sc3c2c1	.	-21%	.	.	0%	-4%
Nc1ccc2c(c1)C/C(=C/c1ccco1)C2=O	-74*	-24%	-25%	?	?	?
O=[N+]([O-])c1cc(Cl)cc(/C=N\Nc2ccccn2)c1O	-60*	-2%	i	0%	-4%	1%
C[N+](C)(C)CC[N+]1(C)Cc2c(Cl)c(Cl)c(Cl)c(Cl)c2C1	.	.	1%	-3%	20µM*	80%
Cc1cccc(C2=NN(c3ccccc3)[C@@H](C(=O)N3CCOC3=O)[C@@H]2c2ccc(F)cc2)c1	13	1%	i	18%	32µM*	-13%[75.6 µM]
CCOC(=O)C1=C(CSc2nc(-c3ccccc3)ccc2C#N)OC(N)=C(C#N)C1c1ccccc1 (stereo not drawn)	-24	?	22µM*	-2%	-15%	-17%
Cc1ccc2ncc(C)c(/C=C/c3ccc(N(C)C)cc3)c2c1	.	-6%	.	.	.	.
O=C1N/C(=N\S(=O)(=O)c2ccccc2)S/C1=C\c1cc([N+](=O)[O-])ccc1O	43	?	.	20%	-4%	1%
Cc1cc(Br)cn2c(Cc3cccc(Cl)c3)c(-c3ccco3)nc12	-10	.	.	.	.	.
COc1ccc(NC(=O)C23CC4CC(C2)CC(c2ccc(C)cc2)(C4)C3)cc1	11	-2%	0%	4%	3%	-7%
COc1ccc(-c2csc(NC(=S)NC(=O)c3cccs3)n2)cc1OC	-67*	-35%	-22%	-9%	-11%	-19%
SMILES	PI5P4Ka inh	FEN1 inhibitor	RECQ1 inh	APE1 inh	GCN5L2 inh	BLM helicase inh
O=C(Nc1cccc(Cl)c1)OCC#CCCl	.	.	28µM*	1.6µM*	?	28µM*
O=C(CNC(=O)N1CC(=O)Nc2ccccc21)Nc1cc(Cl)ccc1Cl	0	40µM*	.	37%	-5%	1%
CC[n+]1c(/C=C/C=C/N(C(C)=O)c2ccccc2)sc2ccccc21	?	?	-3%	2%	-29%	-2%
COc1ccccc1OCCOCCN1CCCC1	0	18%	.	14%	-7%	-1%
N#CCC(=O)Nc1ccc(C(=O)OCC(=O)NC(=O)NCc2ccco2)cc1	-55*	3%	.	10%	-18%	.
O=C(O)C1Nc2c(Cl)cc(Cl)cc2C2C=CCC12 (stereo not drawn)	-99*	22µM*	.	13µM*	3.5µM*	?
COc1cc2cccc(OC)c(=O)c2c(O)c1OC	1	13%	i	-2%	-2%	1%
O=C1C=CC(=O)C(CNc2ccc(C(=O)OCc3ccccc3)cc2)=C1	-77*	-19%	.	.	.	.
O=C(C[n+]1ccccc1Br)c1ccc(-c2ccccc2)cc1	.	-13%	.	.	.	.
COc1ccccc1N1CSC2=C(C#N)C(c3ccc(SC)cc3)CC(=O)N2C1 (stereo not drawn)	-83*	?	?	-3%	?	-30%
O=C1ON=C(c2ccccc2)/C1=C/c1ccc(-c2ccccc2[N+](=O)[O-])o1	-78*	-3%	?	-6%	20µM*	-27%
O=C(CCCN1C(=O)/C(=C\c2ccco2)SC1=S)Nc1ccc(O)cc1C(=O)O	?	50µM*	.	?	10µM*	40%
NC(=O)c1c(NC(=O)COC(=O)c2ccc(O)c(Cl)c2)sc2c1CCCC2	-55*	?	.	-10%	-15%	.
COc1ccc(OC)c(/C=C2\S/C(=N/NC(=O)c3ccc4ccccc4c3)NC2=O)c1	?	?	-13%	4%	-17%	-28%
CN(c1ccc(OCC(=O)OCC(=O)Nc2ccccc2)cc1)S(=O)(=O)c1cccs1	-11	-3%	-9%	2%	10µM*	-2%
CCN(CC)c1ccc(C(=C2C=CC(=[N+](CC)CC)C=C2)c2ccc(N(CC)CC)cc2)cc1	-73*	?	.	.	.	.
COc1ccc(SN=C2C(C)=CC(=O)C=C2C)cc1	-9	-13%	i	-5%	-5%	-2%
O=C(CSc1nc2ccc(Cl)cc2[nH]1)c1ccc2c(c1)OCO2	.	-5%	-17%	0%	-20%	2%
CC(=O)O[C@@H]1CC[C@@]2(C)[C@H](C1)[C@H](OC(C)=O)C[C@@H]1[C@@H]2C[C@H]2[C@@H]3CN4C[C@H](C)CC[C@H]4[C@H](C)[C@H]3CC[C@@]12O	.	.	-14%	-4%	-6%	2%
CCOc1cc(CNc2ccc3cn[nH]c3c2)ccc1OC	-16	35µM*	-19%	-11%	-7%	2%
Cc1cc(C)nc(/N=c2/ssnc2Cl)c1	-1	0%	-2%	2%	-6%	-2%
CC1Cc2ccccc2N1C(=O)COC(=O)c1ccc([N+](=O)[O-])o1 (stereo not drawn)	-7	28µM*	.	-40%	-6%	.
COCCn1c(C)cc(C(=O)CSc2nc3nc(C)cc(C)n3n2)c1C	-8	-1%	-5%	12%	2%	2%
Cc1nn(CC(=O)N2CCC(N3CCCCC3)CC2)c(=O)c2c1sc1ccccc12	6	15%	.	-3%	-2%	-3%
Cc1ccc(C2(COC(=O)C(C)C)CO2)c(OC(=O)C(C)C)c1 (stereo not drawn)	4	-1%	i	?	11%	-5%
Cc1ccc(N=c2ssnc2Cl)cc1	-66*	-1%	-5%	2%	20µM*	-2%

Compound activity from PubChem BioAssay.
